Test results from PubChem BioAssay (NCI).
About 83,000 compounds went through this panel and 20% of them were active in at least one assay; those are over-represented in the sample as a whole.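 96-well plates, one dose, 48 hours. Percent growth reported; active if below 10.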 Unmarked numbers belong to inactive results. Activity calls are given as the source filed them.

System: HL-60(TB) leukemia
Experiment: NCI-60 one-dose screen, 48 h (100 = growth as untreated, 0 = no growth, -100 = all killed)
Conditions: 10 µM unless noted

SMILES	growth
CCN(CC)CC#CCOC(=O)[C@]1(C)CCC[C@]2(C)c3ccc(C(C)C)cc3CC[C@@H]12	63.6%
COc1cc(-c2ccc(N=Nc3c(O)c(C(=O)Nc4ccccc4OC)cc4ccccc34)c(OC)c2)ccc1N=Nc1c(O)c(C(=O)Nc2ccccc2OC)cc2ccccc12	79.2%
CN(C)c1ccc2cc(-c3cc4c(oc3=O)-c3ccccc3OC4O)c(=O)oc2c1 (stereo unspecified)	-66.5% (active)
COC(=O)[C@@H]1[C@H](O)[C@H](C)[C@H](O)[C@H](C)/C=C\C=C(C)C(=O)Nc2c(C)c(OC(C)=O)c3c(c2O)C(=O)C(C)=C2OCOC(=C23)C(C)=C[C@@](C)(O)[C@H](O)[C@@H](C)[C@H]1OC(C)=O	119%
Brc1ccc(SCN(CSc2ccc(Br)cc2)Cc2ccccc2)cc1	40.3%
O=C(Nc1ccccc1O)c1ccc(Oc2cccc(C(=O)Nc3ccccc3O)c2)cc1	-40.4% (active)
Cc1occc1-c1nnc(SCC(=O)c2ccc(NC(=O)CC(C)C)cc2)o1	98.3%
O=C(NCCCNc1cc(-c2cn(-c3ccccc3)nc2-c2cccc(O)c2)ccn1)c1ccccc1	8.91% (active)
c1ccc(Sc2ccccc2)cc1	85.8%
Cn1c(C(=O)c2cccc3ccccc23)nc2ccccc21	3.94% (active)
N#Cc1nc(-c2ccc(Cl)cc2)cc(-c2ccc(Nc3nc(N4CCCCC4)nc(N4CCCCC4)n3)cc2)c1N	99.2%
COc1ccc(/C=C2\c3cc(OC)c(OC)c(OC)c3CC[C@@H]2O)cc1F	-22.4% (active)
CCOC(CNCc1cc(C)c2[nH]c3ccccc3c2c1C)OCC	86%
CCOC(=O)C(=CNc1ccccc1[N+](=O)[O-])C(=O)OCC	90.8%
O=C1c2ccc3c4c(ccc(c24)C(=O)N1CCCNCc1ccccc1)C(=O)N(CCCNCc1ccccc1)C3=O	-71.3% (active)
CC/C(=C\c1ccc(OC)cc1)C(=O)c1ccc(OC)cc1	131%
O=C(Nc1ccsc1C(=O)NC1CCCCC1)c1ccc(F)cc1	90.2%
COc1ccccc1-c1nc2ccc3[nH]ncc3c2c2c1CCCC2	89.6%
O=C(Nc1cccc(-n2cc(-c3ccncc3)c(-c3cc(O)cc(Cl)c3)n2)c1)c1cc(C(F)(F)F)cc(C(F)(F)F)c1	21.4%
N=C(N)c1ccc(OCCCCCCCCCCOc2ccc(C(=N)N)cc2)cc1	-70.1% (active)
CC(CN1CCCCC1)C(=O)c1ccccc1 (stereo unspecified)	103%
